Source: PubChem BioAssay
This is one part of the list. Calls of active or inactive are those of the source.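 How the source made its calls, unless noted: active means inhibition above the hit cutoff computed for the primary STAT3 screen (cut at about 44% in these data); inactive means the rest.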

Tests used:
[1] = STAT1 signaling activators, confirmation, cell-based, HTS, luciferase reporter (AID 1262;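 active means activation above a set limit carried over from the earlier primary STAT1 screen, cut at about 140% in these data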;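 further: simple ratio to median IFN-gamma plus DMSO wells so 0% means no light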); conditions: NIH 3T3 STAT1-luciferase reporter, IFN-gamma potentiation, luminescence; at 5.7 µM; hits give high values; 100% = IFN-gamma EC80 alone, no compound
[2] = NF-kB reporter activators, TNF-alpha stimulated, counter-screen for STAT1 activator project, cell-based, HEK293T, luciferase luminescence (AID 1306;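 active means activation above the mean of solvent-only control wells plus 3 SD, set per campaign, cut at about 130% in these data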;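 further: TNF-alpha given at a submaximal dose yielding about 80% of full reporter signal; values are well signal over median control so 100% means no change and 0% no light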); conditions: at 5.7 µM, hits give high values, 100% = TNF-alpha with vehicle only
[3] = molecular target: Signal transducer and activator of transcription 3 (Homo sapiens) (UniProt P40763); test: STAT3 reporter activation by STAT1 hits, confirmation, counter-screen for STAT1 activator project, U3A cells, luciferase, luminescence (AID 1316;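 active means activation above the solvent-only control well mean plus 3 SD, set per plate batch, cut at about 110% in these data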;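 further: 0% = no luminescence and 100% = median IL-6 plus DMSO wells; higher means more STAT3 reporter activation so hits are non-selective activators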); conditions: IL-6, luminescence, at 5.7 µM, hits give high values, 100 = IL-6 alone, no compound effect, cells lack STAT1
[4] = test system: DAF-12 nuclear receptor (Heterodera glycines), GAL4-LBD fusion; test: H. glycines DAF-12 receptor agonists, confirmation, cell-based, luminescence, HEK293, GAL4-LBD fusion (AID 743050;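 active means mean activation over triplicate wells above the hit cutoff derived from the earlier primary screen, cut at about 11% in these data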;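 further: 0% = DMSO low control and 100% = 2 mM sodium butyrate high control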); conditions: HEK293 GAL4-hgDAF12 luciferase reporter, agonist mode; at 6.8 µM; hits give high values; percent of butyrate response
[5] = molecular target: Oxysterols receptor LXR-beta (Homo sapiens) (UniProt P55055); test: LXR agonists, Gal4 luciferase reporter, confirmation, counter-screen for hgDAF-12 agonist project, cell-based, luminescence, HEK293, H. glycines campaign (AID 743051;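 active means mean activation of the triplicate above a set limit carried over from the primary screen, none filed active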); conditions: 24 h, at 6.8 µM, hits give high values
Oxysterols receptor LXR-beta (Homo sapiens), sequence (P55055 whole entry, looked up, the tested form may be a part): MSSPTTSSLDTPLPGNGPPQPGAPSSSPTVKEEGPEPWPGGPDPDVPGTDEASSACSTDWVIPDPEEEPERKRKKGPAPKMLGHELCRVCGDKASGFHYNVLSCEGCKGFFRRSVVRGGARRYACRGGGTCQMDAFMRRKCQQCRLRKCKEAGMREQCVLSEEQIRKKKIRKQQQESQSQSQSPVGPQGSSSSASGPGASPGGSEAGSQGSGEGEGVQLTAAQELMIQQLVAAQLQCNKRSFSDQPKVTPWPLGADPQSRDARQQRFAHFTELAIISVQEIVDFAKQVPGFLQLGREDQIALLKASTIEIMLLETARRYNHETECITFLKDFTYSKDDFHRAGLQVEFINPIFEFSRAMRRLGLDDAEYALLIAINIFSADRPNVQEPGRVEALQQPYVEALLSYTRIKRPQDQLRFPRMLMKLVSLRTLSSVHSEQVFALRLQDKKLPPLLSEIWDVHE

[6] = STAT3 reporter inhibitors, retest of hits, confirmation, U3A cells, luciferase, luminescence (AID 1265); conditions: IL-6 STAT3 luciferase reporter, at 5.7 µM, hits give high values, cell line lacks STAT1;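 further: 0% = IL-6 plus DMSO and 100% = IL-6 plus nifuroxazide control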
[7] = NF-kB reporter inhibitors in human cells, confirmation, counter-screen for STAT3 inhibitor project, cell-based, HEK293T, luciferase, TNF-alpha stimulus (AID 1308;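 active means inhibition above the mean of solvent-only control wells plus 3 SD, cutoff set per campaign, cut at about 13% in these data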;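 further: 0% = TNF-alpha with DMSO and 100% = TNF-alpha with MG high control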); conditions: TNF-alpha induced, at 5.7 µM, hits give high values
[8] = STAT1 reporter inhibitors, IFN-gamma induced, confirmation, counter-screen for STAT3 inhibitor project, cell-based, NIH 3T3, luciferase luminescence (AID 1317;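 active means inhibition above the mean plus 3 SD of solvent-only control wells, limit set per screening run, cut at about 16% in these data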;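 further: 0% = DMSO with IFN-gamma and 100% = nifuroxazide control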); conditions: NIH 3T3 STAT1-luciferase reporter, at 5.7 µM, hits give high values
[9] = molecular target: Platelet-activating factor acetylhydrolase (Homo sapiens) (UniProt Q13093); test: pPAFAH (PLA2G7) enzyme inhibitors, confirmation, biochemical, fluorescence polarization, human (AID 463230;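 active means mean inhibition of the triplicate above the hit cutoff set for the earlier primary screen, cut at about 25% in these data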;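 further: 0% = enzyme with DMSO and 100% = wells lacking pPAFAH enzyme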); conditions: recombinant pPAFAH, FP-Rh probe fluorescence polarization; at 3.39 µM; hits give high values
Platelet-activating factor acetylhydrolase (Homo sapiens), sequence (Q13093 whole entry, looked up): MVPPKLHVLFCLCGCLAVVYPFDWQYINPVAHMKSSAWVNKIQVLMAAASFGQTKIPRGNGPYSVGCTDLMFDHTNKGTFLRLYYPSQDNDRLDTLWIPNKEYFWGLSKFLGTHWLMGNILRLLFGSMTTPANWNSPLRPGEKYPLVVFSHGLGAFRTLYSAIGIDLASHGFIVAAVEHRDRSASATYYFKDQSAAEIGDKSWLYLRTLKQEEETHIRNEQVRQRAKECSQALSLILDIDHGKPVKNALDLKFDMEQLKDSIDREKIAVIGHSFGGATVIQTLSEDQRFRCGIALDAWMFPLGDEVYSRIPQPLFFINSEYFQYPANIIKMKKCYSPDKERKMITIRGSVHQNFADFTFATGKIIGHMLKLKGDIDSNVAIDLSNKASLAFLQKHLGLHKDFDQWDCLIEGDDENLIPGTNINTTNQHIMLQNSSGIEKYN

[10] = growth loss of phage-infected E. coli expressing H. pylori AddAB, confirmation, AddAB inhibitor project, absorbance, E. coli V3065, T4 phage, triplicate (AID 488942;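 active means mean inhibition above a set limit taken from the earlier primary screen, cut at about 13% in these data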;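 further: higher means less bacterial growth since AddAB block lets phage replicate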); conditions: OD, at 11.9 µM, hits give high values, T4 phage with gene 2 nonsense mutations
[11] = growth loss of RecBCD+ E. coli with mutant T4 phage, counter-screen for AddAB inhibitor project, absorbance, V66 E. coli (AID 488955;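 active means mean inhibition above the mean of solvent-only control wells plus 3 SD, cut at about 4% in these data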;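 further: optical density read after an 18 h incubation at 37 °C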); conditions: OD growth, at 11.9 µM, hits give high values
[12] = bacterial viability inhibition counter-screen, confirmation, counter-screen for AddAB inhibitor project, absorbance (AID 488956; in the data active means inhibition above about 25%); conditions: absorbance (AddAB counterscreen), at 11.9 µM, hits give high values
[13] = molecular target: Nuclear receptor coactivator 3 (Homo sapiens) (UniProt Q9Y6Q9); test: SRC3 coactivator transcriptional activity inhibitors, confirmation, cell-based, luminescence, quadruplicate (AID 588792;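 active means mean inhibition over 43.08%, the solvent-only control mean plus 3 SD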;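 further: 0% = DMSO treated cells and 100% = gossypol at 36 µM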); conditions: HEK293 GAL4-SRC3 luciferase reporter, at 3.6 µM, hits give high values
Nuclear receptor coactivator 3 (Homo sapiens), sequence (Q9Y6Q9 whole entry, looked up, the tested form may be a part): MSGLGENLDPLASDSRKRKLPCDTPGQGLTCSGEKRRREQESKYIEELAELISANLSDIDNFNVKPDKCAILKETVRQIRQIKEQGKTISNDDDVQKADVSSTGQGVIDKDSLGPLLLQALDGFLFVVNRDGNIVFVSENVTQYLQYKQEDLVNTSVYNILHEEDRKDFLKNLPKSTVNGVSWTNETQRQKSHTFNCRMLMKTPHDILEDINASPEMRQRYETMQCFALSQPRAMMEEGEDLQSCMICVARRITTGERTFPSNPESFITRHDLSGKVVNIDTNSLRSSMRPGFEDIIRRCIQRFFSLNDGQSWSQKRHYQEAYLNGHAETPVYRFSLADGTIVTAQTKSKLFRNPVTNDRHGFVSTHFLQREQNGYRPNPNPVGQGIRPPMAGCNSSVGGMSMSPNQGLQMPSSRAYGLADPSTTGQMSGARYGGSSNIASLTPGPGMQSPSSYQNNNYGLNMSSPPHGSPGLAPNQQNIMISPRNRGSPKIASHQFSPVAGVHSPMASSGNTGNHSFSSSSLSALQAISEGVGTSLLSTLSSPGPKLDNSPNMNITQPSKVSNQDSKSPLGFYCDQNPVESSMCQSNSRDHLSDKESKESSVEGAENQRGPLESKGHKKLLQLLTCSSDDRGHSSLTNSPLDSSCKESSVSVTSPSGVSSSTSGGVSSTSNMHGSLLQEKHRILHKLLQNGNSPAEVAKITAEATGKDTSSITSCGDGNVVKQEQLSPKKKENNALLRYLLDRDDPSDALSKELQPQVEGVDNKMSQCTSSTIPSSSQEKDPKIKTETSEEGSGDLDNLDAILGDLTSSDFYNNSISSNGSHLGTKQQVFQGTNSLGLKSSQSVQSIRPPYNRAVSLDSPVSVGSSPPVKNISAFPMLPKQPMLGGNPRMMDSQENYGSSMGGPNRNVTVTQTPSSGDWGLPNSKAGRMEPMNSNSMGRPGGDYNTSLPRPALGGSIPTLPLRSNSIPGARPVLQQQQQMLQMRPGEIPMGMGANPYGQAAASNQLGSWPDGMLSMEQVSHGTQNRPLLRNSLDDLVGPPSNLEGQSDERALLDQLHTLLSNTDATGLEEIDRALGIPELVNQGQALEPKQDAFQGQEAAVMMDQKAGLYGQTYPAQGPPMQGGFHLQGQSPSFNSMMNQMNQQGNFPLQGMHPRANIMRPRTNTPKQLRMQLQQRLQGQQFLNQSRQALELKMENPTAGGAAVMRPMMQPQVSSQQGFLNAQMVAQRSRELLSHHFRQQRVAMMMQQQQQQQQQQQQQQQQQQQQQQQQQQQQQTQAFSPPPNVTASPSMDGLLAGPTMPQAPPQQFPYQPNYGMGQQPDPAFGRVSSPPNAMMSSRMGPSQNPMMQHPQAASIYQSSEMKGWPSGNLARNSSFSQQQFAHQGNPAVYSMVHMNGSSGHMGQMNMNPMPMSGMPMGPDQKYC

[14] = test system: transactivating tegument protein VP16 (Human herpesvirus 1), Gal4-VP16 luciferase reporter; test: VP16 transactivation inhibitors, counter-screen for SRC3 inhibitor project, cell-based, luminescence, high throughput (AID 588794; in the data active means inhibition above about 30%); conditions: mammalian cells, VP16-driven luciferase reporter luminescence; at 3.6 µM; hits give high values
[15] = molecular target: Nuclear receptor coactivator 1 (Homo sapiens) (UniProt Q15788); test: SRC1 coactivator transcriptional activity inhibitors, confirmation, cell-based, luminescence, quadruplicate (AID 588820;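 active means mean inhibition above 46.68%, the untreated control wells mean plus 3 SD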;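 further: 0% = DMSO wells and 100% = gossypol 36 µM treated wells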); conditions: HEK293 GAL4-SRC1 luciferase reporter, at 3.6 µM, hits give high values
[16] = VP16 transactivation inhibitors, counter-screen for SRC1 inhibitor project, cell-based, luminescence, high throughput (AID 588824; in the data active means inhibition above about 25%); conditions: cell-based VP16 transactivation luciferase luminescence; at 3.6 µM; hits give high values
[17] = molecular target: Photoreceptor-specific nuclear receptor (Homo sapiens) (UniProt Q9Y5X4); test: NR2E3 agonist confirmation in cells, cell-based, luminescence, CHO-S two-hybrid (AID 624378;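 active means average inhibition above a cutoff equal to the mean inhibition of all tested compounds plus one SD, cut at about 70% in these data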;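 further: 0% = DMSO in NR2E3 cells and 100% = DMSO in cells lacking NR2E3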); conditions: CHO-S mammalian two-hybrid NR2E3-NCOR, luciferase luminescence; at 3.98 µM; hits give high values
Photoreceptor-specific nuclear receptor (Homo sapiens), sequence (Q9Y5X4 whole entry, looked up, the tested form may be a part): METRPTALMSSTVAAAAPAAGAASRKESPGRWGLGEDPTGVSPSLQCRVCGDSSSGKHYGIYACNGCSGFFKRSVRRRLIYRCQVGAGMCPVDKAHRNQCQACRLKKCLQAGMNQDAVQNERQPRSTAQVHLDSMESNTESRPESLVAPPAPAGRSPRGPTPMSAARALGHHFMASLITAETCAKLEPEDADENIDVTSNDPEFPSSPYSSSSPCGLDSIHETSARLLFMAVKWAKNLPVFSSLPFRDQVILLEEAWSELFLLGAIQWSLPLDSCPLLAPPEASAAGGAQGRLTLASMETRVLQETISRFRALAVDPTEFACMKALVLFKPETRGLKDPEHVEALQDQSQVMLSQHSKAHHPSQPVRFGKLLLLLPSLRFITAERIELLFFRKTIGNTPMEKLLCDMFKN

[18] = GAL4-VP16 reporter modulators, confirmation, counter-screen for NR2E3 agonist project, cell-based, luminescence, CHO-S, high throughput (AID 624379;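 active means mean inhibition above a cutoff equal to the average over all tested compounds plus one standard deviation, cut at about 70% in these data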;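 further: 0% = DMSO with VP16-transfected cells and 100% = DMSO with cells lacking VP16; higher means less reporter light so more repression of VP16 activity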); conditions: CHO-S GAL4-VP16 luciferase reporter, at 3.98 µM, hits give high values
[19] = StAR promoter reporter inhibitors, counter-screen for LRH-1 inverse agonist project, cell-based, luminescence, high throughput (AID 651611; in the data active means inhibition above about 28%); conditions: StAR promoter luciferase reporter counterscreen, at 3.6 µM, hits give high values
[20] = molecular target: Nuclear receptor subfamily 5 group A member 2 (Homo sapiens) (UniProt O00482); test: LRH-1 (NR5A2) inverse agonists, retest, confirmation, cell-based, luminescence (AID 651613; in the data active means inhibition above about 42%;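 further: HEK293T cells co-transfected with LRH-1 and StAR promoter luciferase reporter; 0% = vehicle wells and 100% = parental cells lacking receptor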); conditions: cell-based LRH-1 luciferase reporter, inverse agonism; at 3.6 µM; hits give high values
Nuclear receptor subfamily 5 group A member 2 (Homo sapiens), sequence (O00482 whole entry, looked up): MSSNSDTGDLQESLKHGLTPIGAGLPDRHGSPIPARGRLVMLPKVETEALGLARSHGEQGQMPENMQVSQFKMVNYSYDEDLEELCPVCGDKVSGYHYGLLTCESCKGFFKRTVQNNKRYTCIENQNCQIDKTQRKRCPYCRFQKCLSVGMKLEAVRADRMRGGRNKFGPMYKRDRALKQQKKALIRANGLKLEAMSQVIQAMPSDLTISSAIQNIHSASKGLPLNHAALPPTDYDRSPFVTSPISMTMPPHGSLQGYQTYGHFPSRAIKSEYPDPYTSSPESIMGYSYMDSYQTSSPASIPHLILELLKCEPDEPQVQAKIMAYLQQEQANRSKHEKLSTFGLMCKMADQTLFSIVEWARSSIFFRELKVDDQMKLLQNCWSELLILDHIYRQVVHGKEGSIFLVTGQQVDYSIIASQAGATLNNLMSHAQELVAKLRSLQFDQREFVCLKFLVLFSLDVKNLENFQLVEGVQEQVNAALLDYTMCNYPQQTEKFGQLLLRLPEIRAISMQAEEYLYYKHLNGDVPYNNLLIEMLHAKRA

[21] = molecular target: Steroidogenic factor 1 (Homo sapiens) (UniProt Q13285); test: SF1 (NR5A1) inverse agonists, counter-screen for LRH-1 inverse agonist project, cell-based, luminescence, high throughput (AID 651614; in the data active means inhibition above about 44%;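 further: cells cotransfected with StAR promoter reporter and SF1 expression vector; 0% = vehicle on cells with receptor and 100% = vehicle on cells lacking receptor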); conditions: cell-based SF1 luciferase reporter, at 3.6 µM, hits give high values
Steroidogenic factor 1 (Homo sapiens), sequence (Q13285 whole entry, looked up, the tested form may be a part): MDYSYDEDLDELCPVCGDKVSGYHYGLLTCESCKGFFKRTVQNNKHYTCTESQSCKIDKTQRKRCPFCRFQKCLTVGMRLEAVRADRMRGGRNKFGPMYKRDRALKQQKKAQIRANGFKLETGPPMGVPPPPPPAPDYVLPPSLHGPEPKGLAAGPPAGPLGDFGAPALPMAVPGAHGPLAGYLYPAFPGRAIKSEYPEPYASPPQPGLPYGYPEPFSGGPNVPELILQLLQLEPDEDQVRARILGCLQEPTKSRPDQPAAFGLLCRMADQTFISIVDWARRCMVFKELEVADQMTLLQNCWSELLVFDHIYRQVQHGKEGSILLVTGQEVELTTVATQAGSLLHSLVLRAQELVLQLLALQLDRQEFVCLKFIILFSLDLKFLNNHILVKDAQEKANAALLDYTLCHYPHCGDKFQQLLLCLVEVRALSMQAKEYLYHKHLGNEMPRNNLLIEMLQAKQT

[22] = VP16 transactivation reporter inhibitors, counter-screen for LRH-1 inverse agonist project, cell-based, luminescence, high throughput (AID 651615; in the data active means inhibition above about 33%); conditions: Gal4-VP16 luciferase reporter cells, at 3.6 µM, hits give high values
[23] = Gal4-VP16 luciferase reporter inhibitors, counter-screen for COUP-TFII antagonist project, cell-based, luminescence, HEK293 (AID 687007; in the data active means inhibition above about 13%); conditions: at 8.5 µM, hits give high values
[24] = molecular target: COUP transcription factor 2 (Homo sapiens) (UniProt P24468); test: NR2F2 transcriptional activity inhibitors, confirmation, cell-based, luciferase reporter, HEK293, triplicate (AID 687008;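 active means mean inhibition over three repeats above a set limit taken from the earlier primary screen, cut at about 38% in these data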;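 further: 100% = cells given the luciferase reporter alone without the COUP-TF2 vector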); conditions: HEK293 NGFI-A luciferase reporter, luminescence; at 8.5 µM; hits give high values
COUP transcription factor 2 (Homo sapiens), sequence (P24468 whole entry, looked up): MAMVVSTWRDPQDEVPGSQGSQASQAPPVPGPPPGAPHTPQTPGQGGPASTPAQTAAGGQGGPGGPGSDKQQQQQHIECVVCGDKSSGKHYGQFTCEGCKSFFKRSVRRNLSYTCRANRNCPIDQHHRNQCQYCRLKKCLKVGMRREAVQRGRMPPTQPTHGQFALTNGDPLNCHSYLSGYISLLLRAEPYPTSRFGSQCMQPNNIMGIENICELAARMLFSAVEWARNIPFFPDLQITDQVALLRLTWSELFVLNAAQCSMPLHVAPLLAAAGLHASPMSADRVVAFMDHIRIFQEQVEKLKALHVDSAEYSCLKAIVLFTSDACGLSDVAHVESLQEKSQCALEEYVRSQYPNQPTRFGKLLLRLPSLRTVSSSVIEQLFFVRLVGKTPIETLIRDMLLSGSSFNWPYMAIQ

[25] = molecular target: Serine protease HTRA1 (Homo sapiens) (UniProt Q92743); test: HTRA1 protease inhibitors, retest, confirmation, biochemical, fluorescence polarization (AID 540248;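 active means mean inhibition over three repeats above a set limit taken from the earlier primary screen, cut at about 37% in these data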;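 further: 0% = HTRA1 with DMSO and 100% = wells lacking HTRA1; inhibitors block probe binding so polarization drops and inhibition rises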); conditions: recombinant HTRA1, FP-rhodamine activity-based probe, at 5.96 µM, hits give high values
[26] = molecular target: Neuropeptide Y receptor type 2 (Homo sapiens) (UniProt P49146); test: NPY-Y2 potentiators or agonists, confirmation, cell-based (AID 1539; in the data active means activation above about 33%); conditions: cell-based NPY-Y2 potentiator/agonist assay; at 3.6 µM; hits give high values
Neuropeptide Y receptor type 2 (Homo sapiens), sequence (P49146 whole entry, looked up): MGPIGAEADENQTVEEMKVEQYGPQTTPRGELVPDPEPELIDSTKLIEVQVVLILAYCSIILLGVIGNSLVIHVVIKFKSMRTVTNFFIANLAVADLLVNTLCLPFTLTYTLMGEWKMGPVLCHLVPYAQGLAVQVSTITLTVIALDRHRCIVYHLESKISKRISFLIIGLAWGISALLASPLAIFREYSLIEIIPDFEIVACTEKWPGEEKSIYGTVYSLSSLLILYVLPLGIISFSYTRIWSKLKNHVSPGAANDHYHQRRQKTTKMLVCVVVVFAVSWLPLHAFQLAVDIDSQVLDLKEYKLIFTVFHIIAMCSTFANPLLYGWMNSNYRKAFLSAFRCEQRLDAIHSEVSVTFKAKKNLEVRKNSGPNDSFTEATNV

[27] = molecular target: Neuropeptide Y receptor type 1 (Homo sapiens) (UniProt P25929); test: NPY-Y1 potentiators or agonists, counter-screen for NPY-Y2 potentiator project, cell-based, fluorescence (AID 1651; in the data active means activation above about 45%;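 further: cells stimulated with submaximal NPY then isoproterenol with phosphodiesterase inhibitor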); conditions: Y1 HEK293-CNG cells, membrane potential fluorescence; at 3.6 µM; hits give high values
Neuropeptide Y receptor type 1 (Homo sapiens), sequence (P25929 whole entry, looked up): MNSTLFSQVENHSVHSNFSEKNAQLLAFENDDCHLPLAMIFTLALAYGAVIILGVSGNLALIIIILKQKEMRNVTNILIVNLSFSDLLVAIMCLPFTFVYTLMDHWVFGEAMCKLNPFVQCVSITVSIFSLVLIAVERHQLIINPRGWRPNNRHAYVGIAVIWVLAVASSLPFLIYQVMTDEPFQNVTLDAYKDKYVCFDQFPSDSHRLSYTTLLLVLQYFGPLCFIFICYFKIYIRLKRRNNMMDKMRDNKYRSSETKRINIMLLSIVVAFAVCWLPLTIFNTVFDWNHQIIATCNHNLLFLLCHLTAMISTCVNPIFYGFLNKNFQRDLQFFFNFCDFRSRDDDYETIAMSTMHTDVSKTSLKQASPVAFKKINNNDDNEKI

[28] = molecular target: Neuropeptide Y receptor type 1 (Homo sapiens) (UniProt P25929); test: NPY-Y1 direct agonists, selectivity assay for NPY-Y2 potentiator project, cell-based, fluorescence (AID 1702;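 active means activation above the mean of DMSO-only control wells plus 3 SD, cut at about 18% in these data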;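 further: cells stimulated with 1 µM isoproterenol plus the PDE inhibitor Ro 20-1724; 0% = isoproterenol with DMSO and no NPY and 100% = 40 nM NPY; Y1 agonists lower the membrane potential dye signal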); conditions: HEK293 Y1-CNGC, membrane potential fluorescence, agonism; at 3.6 µM; hits give high values
[29] = CNGC cAMP sensor activity inhibitors, counter-screen for NPY-Y2 potentiator project, cell-based, HEK293-CNG parental, membrane potential fluorescence (AID 1703;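 active means inhibition above the control-well mean plus 3 SD of those wells, cut at about 22% in these data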;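 further: 0% = DMSO with isoproterenol and 100% = DMSO without isoproterenol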); conditions: isoproterenol cAMP, at 3.6 µM, hits give high values
[30] = molecular target: Neuropeptide Y receptor type 2 (Homo sapiens) (UniProt P49146); test: NPY-Y2 direct agonists, counter-screen for NPY-Y2 potentiator project, cell-based, fluorescence (AID 1710;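 active means activation above the mean of solvent-only control wells plus 3 SD, cut at about 10% in these data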;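 further: cells stimulated by isoproterenol with no NPY added so direct agonism is tested; 0% = DMSO with isoproterenol alone and 100% = NPY at EC100 plus isoproterenol; agonism lowers probe fluorescence through less cAMP and CNG channel opening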); conditions: HEK293 Y2/CNGC cells, membrane potential fluorescence, agonist mode; at 3.6 µM; hits give high values
[31] = molecular target: Insulin-degrading enzyme (Homo sapiens) (UniProt P14735); test: human IDE inhibitors in live cells, confirmation, fluorescence polarization, HEK cells, FAbetaB substrate (AID 435028;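 active means mean inhibition across triplicate wells above the cutoff set by the earlier primary insulin-degrading enzyme screen, cut at about 16% in these data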;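 further: 0% = DMSO wells and 100% = 60 µM reference IDE inhibitor Ii1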); conditions: FAbetaB cleavage, at 5.59 µM, hits give high values
[32] = cytotoxicity in HEK cells, cytotoxicity control for IDE inhibitor project, cell-based, luminescence (AID 449730; in the data active means inhibition above about 22%;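 further: 0% = vehicle wells and 100% = reference cytotoxic drug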); conditions: HEK293 cytotoxicity, ATP luminescence; at 5.59 µM; hits give high values
[33] = KLF5 expression inhibitors, confirmation, DLD-1 cells, luminescence (AID 1834;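 active means inhibition above a set limit taken from the earlier primary screen, cut at about 63% in these data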;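 further: 0% = DMSO wells and 100% = LY294002 at 200 µM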); conditions: DLD-1 KLF5 promoter firefly luciferase reporter, at 4 µM, hits give high values
[34] = cytotoxicity in rat IEC-6 cells, cytotoxicity control for KLF5 inhibitor project, cell-based, luminescence, triplicate (AID 1905; in the data active means inhibition above about 23%;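 further: cells exposed to compounds for 48 hours before viability read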); conditions: IEC-6 rat intestinal cells, viability luminescence; at 4 µM; hits give high values

NC(=O)Cc1ccc2sc(-c3ccccc3)nc2c1
active: activation (% of control) [1] 203% | activation [4] 17.4%
inactive: activation (% of control) [2] 126% | activation (% of control) [3] 108% | activation [5] 0.66%

O=C(NCCCn1ccnc1)c1cc(-c2ccccc2)on1
inactive: activation [5] 0.27%
active: activation (% of control) [1] 173% | activation (% of control) [2] 165% | activation (% of control) [3] 132% | activation [4] 57.6%

O=C(Nc1ccc2oc(-c3ccccc3F)nc2c1)c1ccco1
active: activation (% of control) [1] 204% | activation (% of control) [2] 137% | activation [4] 11.9%
inactive: activation (% of control) [3] 104% | activation [5] 0.57%

CCN1/C(=C\c2ccc3ccccc3[n+]2CC)Sc2cc(C)ccc21
active: inhibition [6] 86.2% | inhibition [7] 33.4% | inhibition [8] 19% | inhibition [10] 34.1% | inhibition [11] 5.58% | inhibition [14] 70.5% | inhibition [16] 67.9% | inhibition [17] 98.3% | inhibition [18] 87.5% | inhibition [19] 59.5% | inhibition [20] 107% | inhibition [21] 86.4% | inhibition [22] 83.4% | inhibition [24] 66.5%
inactive: inhibition [9] 2.61% | inhibition [12] 16.1% | inhibition [13] 35.8% | inhibition [15] 32.7% | inhibition [23] 10.8%

O=C(Nc1nc2ccccc2s1)c1ccc2c(c1)OCO2
inactive: inhibition [6] 41.7% | inhibition [7] 10.6% | inhibition [8] -93.8%

CCCCOc1ccc(-c2nnc(-c3ccco3)o2)cc1
inactive: inhibition [6] 21.3% | inhibition [7] -24.1% | inhibition [8] -66.4%

Cc1ccc(Nc2ccccc2N)cc1
active: inhibition [7] 22.9% | inhibition [25] 53.1%
inactive: inhibition [6] 24.3% | inhibition [8] 6.8%

CCSc1nnc(NC(=O)c2ccc(C)cc2)s1
inactive: inhibition [6] 21.2% | inhibition [7] -24.2% | inhibition [8] -63% | activation [26] -4.89% | activation [27] -0.65% | activation [28] -1.02% | inhibition [29] -0.46% | activation [30] -10.9% | activation [5] 0.93%
active: activation [4] 17.3%

Cc1ccc2nc(-c3ccc(NC(=O)c4cccnc4)cc3)oc2c1
inactive: inhibition [6] 31.7% | inhibition [7] -25.2% | inhibition [8] -38.3%

N#Cc1nc(COc2ccc(-c3ccccc3)cc2)oc1NCc1cccnc1
inactive: inhibition [6] 35.1% | inhibition [7] 2.23% | inhibition [8] 12.9%

COc1ccc(-c2csc(-c3cccs3)n2)cc1OC
inactive: activation [4] 9.44% | activation [5] 0.79%
active: activation (% of control) [1] 179% | activation (% of control) [2] 136% | activation (% of control) [3] 114%

Cc1nc(-c2ccc(NC(=O)c3cccs3)cc2)cs1
inactive: inhibition [6] 27.5% | inhibition [7] -26.7% | inhibition [8] -111%

OCCn1c(-c2ccccc2)csc1=Nc1ccccc1
inactive: inhibition [6] 14% | inhibition [7] -12% | inhibition [8] -20.1%

COc1cccc(/C=C/c2ccc3ccccc3n2)c1OC(C)=O
inactive: inhibition [6] 25.2% | inhibition [8] -9.23%
active: inhibition [7] 32.1%

Cc1cc(NC(=O)c2cc(-c3cccs3)on2)nn1Cc1ccc(Cl)cc1
inactive: inhibition [7] 8.43% | inhibition [8] 0.57%
active: inhibition [6] 46.6%

Cn1c(SCC(=O)N2CCCc3ccccc32)nc2ccccc2c1=O
active: inhibition [6] 49.3% | inhibition [7] 13.7% | inhibition [8] 22.5%

CC(C)OCCCNc1ncnc2c1[nH]c1ccc(F)cc12
active: inhibition [6] 78.6% | inhibition [7] 33.4% | inhibition [8] 31.1% | inhibition [31] 17.2% | inhibition [32] 75.2% | inhibition [17] 96.7% | inhibition [18] 81.3% | inhibition [24] 63.3%
inactive: inhibition [23] -32.6%

CCOc1cccc(/C=C/c2ccc3ccccc3n2)c1OC(C)=O
inactive: inhibition [6] -2.03% | inhibition [7] -34.1% | inhibition [8] -15.3%

COc1cc(/C=N/O)ccc1OCc1ccc([N+](=O)[O-])cc1
active: activation (% of control) [1] 234% | activation (% of control) [3] 123% | activation [4] 15.5%
inactive: activation (% of control) [2] 131% | activation [5] 0.71%

Cc1ccc(-c2cc(C(=O)N/N=C/C=C/c3ccco3)c3ccccc3n2)cc1C
inactive: inhibition [6] -39.2% | inhibition [7] 12.6% | inhibition [8] -40.9%

COc1cc(N=Cc2c(O)[nH]c3ccccc23)cc(OC)c1OC
inactive: inhibition [8] -12% | inhibition [34] 19.1% | inhibition [13] 28.2% | inhibition [14] 1.5% | inhibition [18] 58.7% | inhibition [22] 25.2%
active: inhibition [6] 49.1% | inhibition [7] 27% | inhibition [33] 76.8% | inhibition [17] 73.8% | inhibition [19] 61.7% | inhibition [20] 54.4% | inhibition [21] 69.2%

C=CC[n+]1c(-c2ccc(C)cc2)csc1NNC(=O)Nc1ccccc1
active: inhibition [6] 51.1% | inhibition [7] 18.4% | inhibition [8] 16.9%
